We go through 12 compounds from PubChem BioAssay (EPA / NIEHS).

Several values for one entry are separate records, joined by “and”; a condition that tells them apart may be missing. Equal values may be shown once. A structure can be active in one record and inactive in another. Activity calls are given as the source filed them. The calls were made as follows: active = hit-call score of the fitted dose curve at least 0.9, where 1 is the maximum; inactive = score below 0.9.

Assay [1] is described as follows: APR_HepG2_CellCycleArrest_24hr: Apredica 24-hour HepG2 Assay for Cell Cycle Arrest (AID 2282905).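 Also: cell cycle arrest scored as ratio of 2N to 4N nuclear DNA content.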 Particulars: imaging, actives raise or lower the signal. The method, boiled down: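 Step one: dose HepG2 with test compounds, 0.39–200 uM, 0.5% DMSO, 24 hr. Step two: fix, permeabilize, stain nuclei with Hoechst 33342. Step three: image six fields per well at 20x, quantify DNA content, fit bidirectionally relative to DMSO.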

The nature of assay [2]: APR_HepG2_StressKinase_1hr: Apredica 1-hour HepG2 Assay for Stress Kinase (AID 2282906). The following applies: HepG2 stress kinase (phospho-c-Jun) imaging, actives raise or lower the signal. The method, boiled down:
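High-content imaging of phospho-c-Jun immunostaining (with Hoechst nuclear identification) after a 1 h exposure of HepG2 cells to 10 concentrations from 0.39 to 200 uM, final DMSO 0.5%. Fitted bidirectionally against DMSO.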

The nature of assay [3]: APR_HepG2_NuclearSize_24hr: Apredica 24-hour HepG2 Assay for Nuclear Size (AID 2282907). The following applies: high-content imaging, actives raise or lower the signal. The method, boiled down: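 After fixation and permeabilization, 24-hr-treated HepG2 cells were stained with Hoechst 33342 and imaged on an ArrayScan (20x). Doses spanned 0.39–200 uM in duplicate. Nuclear diameter changes in either direction were fitted relative to 0.5% DMSO controls.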

Assay [4] can be described thus: APR_HepG2_CellLoss_24hr: Apredica 24-hour HepG2 Assay for Cell Loss (AID 2282908).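 As to AC50: fit in both directions so a hit may be cell loss or gain.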 Particulars: high-content imaging. The gist of the method: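 Duplicate wells received compound at ten concentrations (0.39–200 uM; final DMSO 0.5% v/v). After fixation with formaldehyde, nuclei stained with Hoechst 33342 were imaged at 20x. Loss or gain of cell count was fitted relative to DMSO controls.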

Assay [5] in a line: APR_HepG2_MicrotubuleCSK_24hr: Apredica 24-hour HepG2 Assay for Microtubule CSK Stabilty (AID 2282909). The following applies: HepG2 microtubule cytoskeleton imaging, actives raise or lower the signal. The gist of the method:
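Microtubule stability is scored from tubulin immunofluorescence in fixed HepG2 cells imaged at 20x. Cells receive ten compound concentrations up to 200 uM for 24 h; taxol and DMSO serve as positive and negative controls.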

Assay [6] is described as follows: APR_HepG2_MitoticArrest_24hr: Apredica 24-hour HepG2 Assay for Mitotic Arrest (AID 2282910). Particulars: high-content imaging, actives raise or lower the signal. The method, boiled down: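 Treatment lasted 24 hr in the human HepG2 line at 0.39–200 uM, solvent held at 0.5% DMSO. Fixed cells were stained with Hoechst 33342 and anti-phospho-histone H3, imaged at 20x, and analysed by gain- or loss-of-signal fitting against DMSO.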

The nature of assay [7]: APR_HepG2_MitoMembPot_24hr: Apredica 24-hour HepG2 Assay for Mitochondrial Membrane Potential (AID 2282911). The following applies: imaging, actives raise or lower the signal. The gist of the method:
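Cells are dosed for 24 hr across 0.39 to 200 uM with solvent held at 0.5% DMSO. They are then stained with 250 nM MitoTracker Red CMXRos for 30 min, fixed in 3.7% formaldehyde and imaged.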

Assay [8] is described as follows: APR_HepG2_MitoMass_24hr: Apredica 24-hour HepG2 Assay for Mitochondrial Mass (AID 2282912). The following applies: high-content imaging, actives raise or lower the signal. The method, boiled down:
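Readout: fluorescence of MitoTracker Red CMXRos (250 nM, added 30 min pre-fixation) in fixed HepG2 cells imaged by HCS. Exposure lasted 24 hr at 0.39–200 uM; increases and decreases were both fitted relative to DMSO.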

Assay [9] in a line: APR_HepG2_p53Act_24hr: Apredica 24-hour HepG2 Assay for p53 Activation (AID 2282913).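 Also: p53 protein immunofluorescence averaged per cell in HepG2 with Hoechst nuclei.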 Particulars: high-content imaging, actives raise or lower the signal. The method, boiled down:
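Human HepG2 liver cells; 24 hr cpd treatment, 0.39–200 uM, 0.5% DMSO final. Fixed in 3.7% formaldehyde, permeabilized with 0.5% Triton X-100, stained with anti-p53/Cy5 plus Hoechst 33342. Six images per well at 20x; gain or loss vs DMSO.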

Assay [10] in a line: APR_HepG2_CellCycleArrest_72hr: Apredica 72-hour HepG2 Assay for Cell Cycle Arrest (AID 2282914). The following applies: high-content imaging, actives raise or lower the signal. The method, boiled down:
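Read-out is Hoechst-stained nuclear DNA content measured by automated fluorescence imaging (20x, six images per well), fitted in both directions relative to DMSO. Human HepG2 liver cells received 0.39–200 uM compound for 72 hr at 0.5% v/v DMSO.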

For `CC(C)N(C(=O)COc1nnc(C(F)(F)F)s1)c1ccc(F)cc1`, the compound was called inactive in assay [1], in assay [2], in assay [3], in [6], in assay [7] and in assay [8]. Also, the outcome in assay [9] was inactive. The results for the concentration at half-maximal activity (AC50) in assay [4] and in assay [5] were 115 µM (active) and 99.5 µM (active), respectively.
Take `Oc1ccc(Cl)cc1Cc1ccccc1`: the half-maximal activity concentration (AC50) (commonly the midpoint of the concentration-response curve, whichever way the signal moves) in [1] was 102 µM (active) [middle of 4 runs]; in assay [2], 77.4 µM (active); in assay [4], 77.3 µM (active) [middle of 6 runs]; in assay [5] it was 34.7 µM (active) and 79.9 µM (active) and 97.3 µM (active); in assay [6], 43.1 µM (active) and 76.7 µM (active) and 54 µM (active); in assay [8], 47.2 µM (active) and 157 µM (active) and 159 µM (active). Further, the AC50 in [9] was 80.5 µM (active) and 50.5 µM (active). In addition, the compound was classed as inactive in assay [1], in assay [3], in [4], in assay [5], in assay [6] and in [7]. The call in assay [8] and in [9] was inactive.
As for `CCC(C)Nc1c([N+](=O)[O-])cc(C(C)(C)C)cc1[N+](=O)[O-]` (centres undefined), the AC50 in [1] is 89 µM (active); in assay [4], 45.8 µM (active); in assay [5] it was 27.4 µM (active); in [7] it was 100 µM (active). In addition, the compound was classed as inactive in [2], in assay [3], in assay [6] and in assay [8].
As for `CCOC1Oc2ccc(OS(C)(=O)=O)cc2C1(C)C` (centres undefined), the compound was classed as inactive in assay [1], in assay [2], in assay [3], in [4], in assay [5] and in assay [6]. The result in [7] and in assay [8] was inactive.
Consider `CNC(=O)CSP(=S)(OC)OC`, for which the result in assay [1], in [2], in assay [3], in assay [4], in assay [5] and in assay [6] was inactive. Also, the call in assay [7] and in [8] was inactive.
For the compound `Oc1cc(Cl)ccc1Oc1ccc(Cl)cc1Cl`, the half-maximal activity concentration (AC50) in assay [1] is 9.18 µM (active) and 20.4 µM (active); in assay [3], 63.9 µM (active); in assay [4] it was 90.7 µM (active) and 70.9 µM (active) and 12.8 µM (active); in assay [5] it was 98.5 µM (active) and 33.3 µM (active); in assay [6], 61.6 µM (active) and 63.6 µM (active); in assay [7] it was 97.9 µM (active) and 4.39 µM (active). The AC50 was 177 µM (active) and 59 µM (active) in assay [8]; 28.4 µM (active) in assay [9]; 18.9 µM (active) and 11.6 µM (active) in assay [10]. For the same compound, the compound was called inactive in assay [1], in assay [2], in assay [3], in assay [5], in [6] and in [7]. In addition, the compound was called inactive in [8], in assay [9] and in assay [10].
Regarding `CC(C)(C)C(O)C(Oc1ccc(Cl)cc1)n1cncn1` (centres undefined), in assay [1], the AC50 is 97.1 µM (active) and 78.4 µM (active). Besides, the compound was called inactive in [1], in [2], in assay [3], in assay [4], in assay [5] and in assay [6]. The call in [7], in assay [8] and in assay [9] was inactive.
As to `O=C(Nc1ccccc1)Nc1cnns1`, the compound was called inactive in [1], in [2], in [3], in [4], in [6] and in assay [7]. In addition, the call in assay [8] and in assay [9] was inactive. In addition, the AC50 in [5] is 68.9 µM (active).
`ClC1C(Cl)C(Cl)C(Cl)C(Cl)C1Cl` (centres undefined): the call in [1], in [2], in assay [3], in assay [4], in assay [5] and in [6] was inactive. For the same compound, the result in assay [7], in assay [8] and in assay [9] was inactive.
`N#CN`: the call in assay [1], in assay [2], in assay [3], in assay [4], in assay [5] and in [6] was inactive. The outcome in [7] and in assay [8] was inactive.
On to `[2H]C1([2H])[n+]2ccccc2-c2cccc[n+]2C1([2H])[2H]`, for which the compound was called inactive in assay [1], in [2], in [3], in assay [4], in [5] and in assay [6]. Further, the outcome in assay [7], in assay [8] and in [9] was inactive.
On to `CNC(=O)/C=C(\C)OP(=O)(OC)OC`, for which the result in assay [1], in assay [2], in [3], in assay [4], in assay [5] and in assay [6] was inactive. Further, the outcome in assay [7] and in assay [8] was inactive.
